Among the data in PubChem BioAssay (NCI) are growth values, retold here.

Common to all, as to assay: NCI-60 one-dose screen, 48 h (100 = growth as untreated, 0 = no growth, -100 = all killed)
In one test the test system is NCI-H23 lung. The note with it: 10 µM unless noted.
A further test relates to NCI-H226 lung. The settings on record: 10 µM unless noted.
Another test relates to NCI-H322M lung. The note with it: 10 µM unless noted.
A further test deals with HOP-62 NSCLC. The settings on record: 10 µM unless noted.
The next test has as its system HOP-92 NSCLC. The note with it: 10 µM.
For the next test, the system named is A549/ATCC NSCLC. The note with it: 10 µM unless noted.
A further test deals with 786-0 renal. The settings on record: 10 µM unless noted.
Another test deals with COLO 205 colon. The settings on record: 10 µM unless noted.
The next test deals with DU-145 prostate. The settings on record: 10 µM unless noted.
The subject of the next test is K-562 leukemia. The settings on record: 10 µM unless noted.
A further test has as its system MALME-3M melanoma. The settings on record: 10 µM unless noted.
A further test concerns MDA-MB-231 breast. The note with it: 10 µM unless noted.
For the next test, the system named is RXF 393 renal. The settings on record: 10 µM unless noted.
The subject of the next test is SF-268 CNS. The settings on record: 10 µM unless noted.
The subject of a further test is SF-295 CNS. The note with it: 10 µM unless noted.
For a further test, the system named is SF-539 CNS. The note with it: 10 µM unless noted.
Another test concerns UACC-257 melanoma. The note with it: 10 µM unless noted.
The next test has as its system M14 melanoma. The note with it: 10 µM unless noted.
The next test deals with NCI-H522 lung. The settings on record: 10 µM.

Compounds without any hit were thinned out: in the full panel of roughly 83,000, 20% have a hit.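 Plates (96-well) were seeded with cells, treated with compound at one concentration, and incubated for 48 hours before percent growth was determined.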 A number with no mark means an inactive call. Calls of active or inactive are those of the source. How the source made its calls: active means growth percent below 10; inactive means the rest.

As for `CCCCCCCCCc1cc[n+](CC(=O)c2ccc([N+](=O)[O-])cc2)cc1`, the growth is 14.2% with NCI-H23 lung; 31.8% with NCI-H226 lung; 71.6% with NCI-H322M lung; 27.2% in the test with HOP-62 NSCLC; -45.2% (active) with HOP-92 NSCLC; -23.7% (active) with A549/ATCC NSCLC. Besides, the growth in the test with 786-0 renal is 31.9%; in the test on COLO 205 colon it was -76.9% (active); with DU-145 prostate it was 23.7%; in the test on K-562 leukemia, -4.43% (active); with MALME-3M melanoma, -34.9% (active); with MDA-MB-231 breast, -76.7% (active). Further, the growth with RXF 393 renal was 32.5%; in the test on SF-268 CNS, 29.6%; with SF-295 CNS, 9.4% (active); with SF-539 CNS it was -87.5% (active); with UACC-257 melanoma, 0.0548% (active); in the test on M14 melanoma it was -67.3% (active).

In the case of `N#Cc1ccc(NC2c3ccccc3CC2O)cc1` (centres undefined), the growth in the test with NCI-H23 lung is 101%; in the test on NCI-H226 lung, 102%; in the test on NCI-H322M lung, 114%; in the test with HOP-62 NSCLC it was 105%; in the test on HOP-92 NSCLC, 85%; with NCI-H522 lung it was 104%. Also, the growth in the test on A549/ATCC NSCLC is 106%; in the test with 786-0 renal, 108%; with COLO 205 colon, 108%; with DU-145 prostate it was 110%; in the test with K-562 leukemia, 90.4%; in the test on MDA-MB-231 breast, 114%. Further, the growth was 89.6% in the test with RXF 393 renal; 115% in the test with SF-268 CNS; 114% in the test with SF-295 CNS; 102% in the test on SF-539 CNS; 125% in the test on UACC-257 melanoma; 106% with M14 melanoma.

As to `COc1cc2oc(-c3ccc(NC(=O)c4ccccc4)cc3)cc(=O)c2c(OC)c1OC`, the growth with NCI-H23 lung is 82.4%; with NCI-H226 lung it was 85.4%; in the test with NCI-H322M lung, 69.4%; in the test with HOP-62 NSCLC it was 90.3%; with HOP-92 NSCLC it was 69.2%; in the test on NCI-H522 lung, 70.2%. Moreover, the growth is 80.3% in the test with A549/ATCC NSCLC; 90.4% in the test on 786-0 renal; 82.3% with DU-145 prostate; 102% in the test on K-562 leukemia; 74.8% in the test on MALME-3M melanoma; 74.9% in the test with MDA-MB-231 breast. For the same molecule, the growth with RXF 393 renal was 90.2%; in the test with SF-268 CNS it was 77.5%; in the test with SF-295 CNS it was 77.4%; in the test with SF-539 CNS, 81.6%; in the test with UACC-257 melanoma, 97.3%; with M14 melanoma it was 92.8%.

In the case of `Cc1ccc(C(=O)Nc2ccc(CN3CCN(C)CC3)c(C(F)(F)F)c2)cc1C#Cc1cnc(N)c2ccc(C#N)cc12`, the growth with NCI-H23 lung was 48.3%; in the test on NCI-H226 lung, 54.4%; with NCI-H322M lung, 73.8%; in the test with HOP-62 NSCLC, 42.7%; in the test with HOP-92 NSCLC, 13.7%; in the test with NCI-H522 lung, 60.6%. For the same molecule, the growth in the test on A549/ATCC NSCLC is 36.7%; in the test with 786-0 renal, -25% (active); in the test with DU-145 prostate, 43.1%; in the test with K-562 leukemia it was -25.5% (active); with MALME-3M melanoma, -51.9% (active); in the test on MDA-MB-231 breast, 11.2%. For the same molecule, the growth in the test on RXF 393 renal was 30.4%; in the test with SF-268 CNS it was 45%; with SF-295 CNS it was 61.8%; in the test with SF-539 CNS, 51.8%; in the test on UACC-257 melanoma it was 45.6%; with M14 melanoma it was 8.81% (active).

In the case of `COC(=O)C1CC(=O)N(C(=O)Nc2ccc(Cl)cc2Cl)C1` (centres undefined), the growth was 98.8% in the test on NCI-H23 lung; 94.6% with NCI-H226 lung; 108% in the test on NCI-H322M lung; 85.5% in the test on HOP-62 NSCLC; 83.1% with HOP-92 NSCLC; 80.3% in the test with NCI-H522 lung. For the same molecule, the growth with A549/ATCC NSCLC was 96.3%; with 786-0 renal it was 92.4%; in the test on DU-145 prostate, 114%; in the test on K-562 leukemia, 92.8%; with MALME-3M melanoma it was 108%; in the test with MDA-MB-231 breast it was 95.3%. Besides, the growth in the test on RXF 393 renal was 120%; in the test with SF-268 CNS, 101%; in the test with SF-295 CNS it was 96.7%; with SF-539 CNS it was 99.6%; with UACC-257 melanoma, 96.6%; with M14 melanoma, 94.1%.

For `C/C=C(/C)C(=O)OC1C=C(CO)C(=O)C(OC(=O)C2(C)OC2C)C1C(C)C` (centres undefined), the growth in the test with NCI-H23 lung is -63.1% (active); in the test on NCI-H226 lung, -36.4% (active); with NCI-H322M lung, -3.37% (active); in the test on HOP-62 NSCLC, 0.921% (active); with HOP-92 NSCLC, -35.1% (active); with NCI-H522 lung, -79.5% (active). In addition, the growth in the test on A549/ATCC NSCLC is -23.5% (active); in the test on 786-0 renal, -89.7% (active); with DU-145 prostate, 6.72% (active); in the test with K-562 leukemia, 1.51% (active); in the test on MALME-3M melanoma, -77.4% (active); in the test with MDA-MB-231 breast, 1.48% (active). Moreover, the growth is -74.3% (active) in the test with RXF 393 renal; 13.3% in the test with SF-268 CNS; -20.5% (active) in the test on SF-295 CNS; -65.6% (active) with SF-539 CNS; -9.59% (active) in the test on UACC-257 melanoma; -49.2% (active) with M14 melanoma.

As for `COc1ccccc1C(=O)Nc1cccc(-c2cc(=O)c3c(OC)c(OC)c(OC)cc3o2)c1`, the growth was 62.4% in the test on NCI-H23 lung; 58.4% with NCI-H226 lung; 43.6% in the test on NCI-H322M lung; 57.8% in the test on HOP-62 NSCLC; -0.39% (active) in the test with HOP-92 NSCLC; 44.3% with NCI-H522 lung. The growth in the test with A549/ATCC NSCLC is 48.2%; in the test on 786-0 renal it was 45.3%; with DU-145 prostate, 44.9%; with K-562 leukemia it was 36.4%; with MALME-3M melanoma, 65.5%; in the test on MDA-MB-231 breast, 51.3%. Also, the growth with RXF 393 renal is 59%; with SF-268 CNS, 54.5%; in the test with SF-295 CNS, 59.2%; in the test on SF-539 CNS, 63.8%; in the test on UACC-257 melanoma it was 61.5%; in the test on M14 melanoma it was 41.5%.

With `Cc1ccc(C(=O)Nc2ccc(CN3CCN(C)CC3)c(C(F)(F)F)c2)cc1C#Cc1cnc(N)c2ccc(F)cc12`, the growth in the test on NCI-H23 lung is -77.3% (active); with NCI-H226 lung it was -45.5% (active); in the test on NCI-H322M lung, -99.3% (active); in the test on HOP-62 NSCLC, -68.8% (active); in the test with HOP-92 NSCLC it was -90.3% (active); with NCI-H522 lung, -75.1% (active). Moreover, the growth was -87.5% (active) in the test with A549/ATCC NSCLC; -85.3% (active) in the test with 786-0 renal; -91.7% (active) in the test on DU-145 prostate; -78.2% (active) in the test on K-562 leukemia; -88.4% (active) in the test on MALME-3M melanoma; -90.7% (active) in the test on MDA-MB-231 breast. The growth was -90.8% (active) in the test with RXF 393 renal; -75.2% (active) with SF-268 CNS; -76.9% (active) in the test on SF-295 CNS; -92.5% (active) with SF-539 CNS; -60.9% (active) in the test with UACC-257 melanoma; -83.1% (active) in the test on M14 melanoma.
